Our source for the Potency values is PubChem BioAssay (NCATS).

Test [1] is described as follows: Quantitative High-Throughput drug screen in 47 multiple myeloma cell lines against the NCATS MIPE library collection: H1112_PLB cell viability assay (AID 1918967; also: nearly all actives have a fitted effect of over 30% in size). The method in brief: (§1)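 We plated 500 myeloma cells per well, pinned in MIPE 4.0 compounds, and incubated for 48 hours at 37C. ATP was then quantified with CellTiter-Glo, with DMSO and media-only wells defining 100% and 0%.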

Test [2] can be described thus: Quantitative High-Throughput drug screen in 47 multiple myeloma cell lines against the NCATS MIPE library collection: Karpas25_ECACC cell viability assay (AID 1918968; also: nearly all actives have a fitted effect of over 35% in size). The method in brief: as §1
Test [3] in a line: Quantitative High-Throughput drug screen in 47 multiple myeloma cell lines against the NCATS MIPE library collection: KMS27_JCRB cell viability assay (AID 1918970). Also: nearly all actives have a fitted effect of over 30% in size. Conditions: KMS27 myeloma cells, CellTiter-Glo ATP viability, 48 h; viability (% of DMSO): at 45.8 µM (top of the series). The essentials:
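CellTiter-Glo luminescence after 48 h drug exposure at 37 °C; 500 cells/well, 1536-well format, pin-tool compound addition; DMSO = 100%, media-only = 0% viability.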
For orientation: ATP-based viability assays read luminescence as a measure of living cells.

Test [4] in a line: Quantitative High-Throughput drug screen in 47 multiple myeloma cell lines against the NCATS MIPE library collection: KMS12PE_JCRB cell viability assay (AID 1918972). Also: nearly all actives have a fitted effect of over 30% in size. The essentials:
(§2)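 CellTiter-Glo ATP luminescence gave viability after 48 h compound treatment at 37C of 500 multiple myeloma cells per well. Normalisation used DMSO-only wells as 100% and media-only wells as 0% viability; primary qHTS of approved and investigational drugs.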

Test [5] is described as follows: Quantitative High-Throughput drug screen in 47 multiple myeloma cell lines against the NCATS MIPE library collection: NCIH929_DSMZ cell viability assay (AID 1918978). Also: nearly all actives have a fitted effect of over 35% in size. The essentials:
(§3)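 ATP-based CellTiter-Glo luminescence after 48 h drug exposure (37 °C, 5% CO2) of 500 myeloma cells per well. DMSO-only wells set 100% viability, media-only wells 0%; MIPE 4.0 library added by pin tool.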

Test [6] is described as follows: Quantitative High-Throughput drug screen in 47 multiple myeloma cell lines against the NCATS MIPE library collection: JIM1_ECACC cell viability assay (AID 1918964). The essentials: as §1
Test [7] in a line: Quantitative High-Throughput drug screen in 47 multiple myeloma cell lines against the NCATS MIPE library collection: JJN3_DSMZ cell viability assay (AID 1918966; also: nearly all actives have a fitted effect of over 50% in size). The method in brief: as §1
Test [8] can be described thus: Quantitative High-Throughput drug screen in 47 multiple myeloma cell lines against the NCATS MIPE library collection: KMS12BM_JCRB cell viability assay (AID 1918971). Also: nearly all actives have a fitted effect of over 35% in size. The essentials: (§4)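 Myeloma cells (500 per well) were exposed to MIPE 4.0 compounds by pin transfer and incubated 48 hours at 37C, 5% CO2. Viability was read as ATP by CellTiter-Glo luminescence, normalised to DMSO (100%) and media-only (0%) wells.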

Test [9] can be described thus: Quantitative High-Throughput drug screen in 47 multiple myeloma cell lines against the NCATS MIPE library collection: KMS20_JCRB cell viability assay (AID 1918973). Also: nearly all actives have a fitted effect of over 45% in size. The method in brief:
as §1

Test [10] can be described thus: Quantitative High-Throughput drug screen in 47 multiple myeloma cell lines against the NCATS MIPE library collection: KMS26_JCRB cell viability assay (AID 1918975). Also: nearly all actives have a fitted effect of over 45% in size. The essentials: as §4
Test [11] can be described thus: Quantitative High-Throughput drug screen in 47 multiple myeloma cell lines against the NCATS MIPE library collection: MMM1_PLB cell viability assay (AID 1918976). Also: nearly all actives have a fitted effect of over 35% in size. The method in brief: as §3
A short description of test [12]: Quantitative High-Throughput drug screen in 47 multiple myeloma cell lines against the NCATS MIPE library collection: MOLP8_DSMZ cell viability assay (AID 1918977). Also: nearly all actives have a fitted effect of over 45% in size. The essentials:
as §3

Test [13] in a line: Quantitative High-Throughput drug screen in 47 multiple myeloma cell lines against the NCATS MIPE library collection: OCIMY1_PLB cell viability assay (AID 1918979). Also: nearly all actives have a fitted effect of over 35% in size. The method in brief: as §3
Test [14] in a line: Quantitative High-Throughput drug screen in 47 multiple myeloma cell lines against the NCATS MIPE library collection: MM1S_ATCC cell viability assay (AID 1918980). Also: nearly all actives have a fitted effect of over 45% in size. The essentials: as §3
Test [15] can be described thus: Quantitative High-Throughput drug screen in 47 multiple myeloma cell lines against the NCATS MIPE library collection: MM1R_ATCC cell viability assay (AID 1918981). Also: nearly all actives have a fitted effect of over 35% in size. The essentials:
as §3

The nature of test [16]: Quantitative High-Throughput drug screen in 47 multiple myeloma cell lines against the NCATS MIPE library collection: INA6_PLB cell viability assay (AID 1918965; also: nearly all actives have a fitted effect of over 55% in size). The essentials: as §2
Test [17] is described as follows: Quantitative High-Throughput drug screen in 47 multiple myeloma cell lines against the NCATS MIPE library collection: JIM3_ECACC cell viability assay (AID 1918963; also: nearly all actives have a fitted effect of over 35% in size). The essentials: as §4
Test [18] is described as follows: Quantitative High-Throughput drug screen in 47 multiple myeloma cell lines against the NCATS MIPE library collection: KMS21BM_JCRB cell viability assay (AID 1918974). Conditions: ATP luminescence, 48 h; viability: at 45.8 µM (top of the series). The method in brief:
as §1

Records with an inconclusive call do not appear. Active and inactive are the calls of the source. Calls follow the shape of the dose curve; as a rule, active = well fitted curve in the direction sought with a large enough effect; inconclusive = small, poorly fitted or top-dose-only effect, or another doubt; inactive = no such curve, though single readings can be large; an effect the other way counts as inactive or inconclusive.
Potency is read from the fitted curve at half-maximal effect.

As for `Oc1ccc([C@@H]2Oc3ccc(O)cc3[C@@H]3CCC[C@@H]32)cc1`, the Potency was 11.8 µM (active) in test [1], 14.8 µM (active) in test [2] and 18.7 µM (active) in test [5]. For the same compound, the Potency entry in [3] and in test [4] was “inactive” throughout.
Turning to `N#CNC(=NCCCCCCOc1ccc(Cl)cc1)Nc1ccncc1`, the Potency in test [6] is 0.0296 µM (active); in test [7], 0.0105 µM (active); in test [3] it was 0.001 µM (active); in test [8], 0.0118 µM (active); in test [4], 0.0042 µM (active); in test [9], 8.33 µM (active). For the same compound, the Potency in test [10] is 0.0074 µM (active); in test [11], 18.7 µM (active); in test [12], 0.0235 µM (active); in test [13], 0.0105 µM (active); in [14], 0.0059 µM (active); in test [15], 0.0093 µM (active). The Potency entry in [2] is “inactive”.
Consider `C[C@H](NC(=O)Cc1cc(F)cc(F)c1)C(=O)N[C@H](C(=O)OC(C)(C)C)c1ccccc1`, for which the Potency entry in test [1], in test [2], in test [3], in [4], in [10] and in test [5] was “inactive” throughout. Further, the Potency result in test [13], in test [14] and in test [15] was “inactive” in each case. Further, the Potency in [8] was 4.69 µM (active).
In the case of `CCN(CC)CCCCNc1ncc2c(n1)N(C)C(=O)N(c1c(Cl)c(OC)cc(OC)c1Cl)C2`, the Potency result in [6], in test [4] and in [5] was “inactive” each time. The Potency is 11.8 µM (active) in [16]; 16.6 µM (active) in test [1]; 16.6 µM (active) in [2]; 9.35 µM (active) in test [11]; 4.69 µM (active) in test [14]; 16.6 µM (active) in [15].
Turning to `CC[C@H](CC[C@@H](C)[C@H]1CC[C@H]2[C@@H]3CC=C4C[C@@H](O)CC[C@]4(C)[C@@H]3CC[C@]12C)C(C)C`, the Potency entry in test [17], in test [7], in test [1], in test [2], in test [8] and in test [9] was “inactive” in each case. The Potency result in test [10], in [12], in test [5], in [13] and in test [15] was “inactive” throughout.
As to `C=CC(=O)Nc1cc(NC(=O)c2ccc(C)c(NC(=O)c3ccno3)c2)cc(C(F)(F)F)c1`, the Potency in test [16] was 16.6 µM (active); in [7], 18.7 µM (active); in test [1] it was 18.7 µM (active); in test [2], 14.8 µM (active); in [8] it was 23.5 µM (active); in test [4], 8.33 µM (active). Besides, the Potency is 18.7 µM (active) in [10]; 20.9 µM (active) in test [11]; 18.7 µM (active) in test [12]; 16.6 µM (active) in test [5]; 20.9 µM (active) in test [15].
Take `C[C@H](NC(=O)[C@@H](O)c1cc(F)cc(F)c1)C(=O)N[C@@H]1C(=O)N(C)c2ccccc2-c2ccccc21`: the Potency entry in [16], in test [7], in [2], in [4], in test [9] and in test [10] was “inactive” throughout. For the same compound, the Potency entry in test [12] and in test [13] was “inactive” throughout. Moreover, the Potency in test [1] was 14.8 µM (active).
For the compound `Cc1ccc(O)c(C(CCN(C(C)C)C(C)C)c2ccccc2)c1` (stereo not drawn), the Potency result in test [17], in test [7], in [1], in test [2], in test [8] and in test [4] was “inactive” in each case. Moreover, the Potency result in test [5] is “inactive”. Also, in [18], the Potency is 9.35 µM (active).
On to `CCCCCCCN(CC)CCCC(O)c1ccc(NS(C)(=O)=O)cc1` (stereo not drawn), for which the Potency result in [7], in test [8] and in test [15] was “inactive” throughout. Besides, the Potency is 20.9 µM (active) in [3] and 16.6 µM (active) in test [4].
Take `CC(C)c1cc(C(C)C)c(CC(=O)NS(=O)(=O)Oc2c(C(C)C)cccc2C(C)C)c(C(C)C)c1`: the Potency in test [17] was 7.43 µM (active); in test [4] it was 6.62 µM (active); in [10], 26.4 µM (active); in test [11] it was 33.2 µM (active); in test [12], 20.9 µM (active). Besides, the Potency result in [1], in test [5] and in [14] was “inactive” in each case.
Take `COc1cc(OC)c(NC(=O)Nc2cc(C)on2)cc1Cl`: the Potency entry in [16], in test [4], in test [10], in [5], in test [13] and in test [15] was “inactive” in each case. In addition, the Potency in test [2] is 14.8 µM (active).
With `CC(=O)OCC(=O)[C@@]12N=C(C)O[C@H]1C[C@H]1[C@@H]3CCC4=CC(=O)C=C[C@]4(C)[C@@H]3[C@@H](O)C[C@@]12C`, the Potency is 11.8 µM (active) in test [16], 5.26 µM (active) in test [2], 16.6 µM (active) in test [12] and 5.9 µM (active) in test [14]. Besides, the Potency result in test [8], in [4], in test [10], in [11] and in [15] was “inactive” throughout.
For `CCN1CCN(C(=O)N[C@H](C(=O)N[C@@H]2C(=O)N3C(C(=O)O)=C(CSc4nnnn4C)CS[C@@H]23)c2ccc(O)cc2)C(=O)C1=O`, the Potency result in [17], in test [1], in [2], in [4], in [9] and in test [10] was “inactive” throughout. Besides, the Potency result in [5] and in [13] was “inactive” throughout.
